What all share (assay): DAPPL (digital affinity profiling via proximity ligation, sequencing); 10 mM Tris-HCl pH 7.5, 50 mM NaCl, 1 mM DTT, 4% glycerol, room temperature, 30 min; GST-TFs on glutathione beads, 16-mer random dsDNA library, 0.1% formaldehyde crosslink after washing; high values mean tight binding
One assay deals with T1, FEV (Homo sapiens, UniProt Q99581 1-238).
T1 sequence: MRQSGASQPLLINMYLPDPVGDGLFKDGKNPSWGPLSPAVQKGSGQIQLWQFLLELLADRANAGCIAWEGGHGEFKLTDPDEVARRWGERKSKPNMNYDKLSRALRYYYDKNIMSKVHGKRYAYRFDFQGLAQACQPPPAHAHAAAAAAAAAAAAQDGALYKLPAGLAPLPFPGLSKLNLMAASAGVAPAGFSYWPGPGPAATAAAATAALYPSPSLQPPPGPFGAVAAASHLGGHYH
The following applies: protein: recombinant; tags: N-terminal GST; dsDNA, one strand shown. A digest of the protocol: (§1)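 Beads coated with glutathione captured GST-fused human transcription factors that had been expressed in yeast, and the factors were then given DNA barcodes and pooled with a tag-only sample. The pools were incubated with 200 nmole of a random double-stranded 16-mer DNA library in Tris/NaCl/DTT/glycerol buffer for 30 min at room temperature, washed, crosslinked with 0.1% formaldehyde and proximity-ligated with BsaI/T4 ligase at 37 °C for 1 h. PCR amplification and Illumina NextSeq500 sequencing came last. Binding signal is each hexamer's read frequency for a factor divided by its frequency for the tag-only sample.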

In a further assay the target is ETV5 (Homo sapiens, UniProt P41161 1-510). The following applies: protein: recombinant; tags: N-terminal GST; dsDNA, one strand shown. A digest of the protocol: as §1
In another assay the target is HSF1 (Homo sapiens, UniProt Q00613 1-529). The following applies: protein: recombinant; tags: N-terminal GST; chain copies: 3; dsDNA, one strand shown. A digest of the protocol:
as §1

The target in a further assay is T2, SPIC (Homo sapiens, UniProt Q8N5J4 1-248).
T2 sequence: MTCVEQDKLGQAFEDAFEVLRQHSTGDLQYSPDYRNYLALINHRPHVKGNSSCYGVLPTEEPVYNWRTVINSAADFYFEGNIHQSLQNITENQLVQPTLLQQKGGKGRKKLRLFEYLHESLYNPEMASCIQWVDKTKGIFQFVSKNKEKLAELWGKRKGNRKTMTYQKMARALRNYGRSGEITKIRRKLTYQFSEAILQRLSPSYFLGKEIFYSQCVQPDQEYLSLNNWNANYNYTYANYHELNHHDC
Particulars: protein: recombinant; tags: N-terminal GST; dsDNA, one strand shown. The essentials: as §1

The next assay addresses ELF4 (Homo sapiens, UniProt Q99607 1-663). Particulars: protein: recombinant; tags: N-terminal GST; dsDNA, one strand shown. The essentials:
as §1

The target in the next assay is T3, ELK4 (Homo sapiens, UniProt P28324-2 1-405).
T3 sequence: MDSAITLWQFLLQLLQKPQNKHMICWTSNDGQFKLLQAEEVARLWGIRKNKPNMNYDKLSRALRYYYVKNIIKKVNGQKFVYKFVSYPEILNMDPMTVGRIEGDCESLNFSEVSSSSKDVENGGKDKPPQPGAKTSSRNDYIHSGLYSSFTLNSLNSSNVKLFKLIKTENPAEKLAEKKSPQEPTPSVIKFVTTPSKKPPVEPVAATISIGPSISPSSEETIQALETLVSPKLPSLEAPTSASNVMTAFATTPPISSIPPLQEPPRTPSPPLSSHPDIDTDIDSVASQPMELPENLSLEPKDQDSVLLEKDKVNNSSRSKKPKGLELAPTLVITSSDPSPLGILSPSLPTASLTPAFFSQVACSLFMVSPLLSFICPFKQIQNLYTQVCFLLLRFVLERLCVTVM
Particulars: protein: recombinant; tags: N-terminal GST; dsDNA, one strand shown. A digest of the protocol: as §1

A further assay concerns the target T4, ETV2 (Homo sapiens, UniProt O00321 1-342).
T4 sequence: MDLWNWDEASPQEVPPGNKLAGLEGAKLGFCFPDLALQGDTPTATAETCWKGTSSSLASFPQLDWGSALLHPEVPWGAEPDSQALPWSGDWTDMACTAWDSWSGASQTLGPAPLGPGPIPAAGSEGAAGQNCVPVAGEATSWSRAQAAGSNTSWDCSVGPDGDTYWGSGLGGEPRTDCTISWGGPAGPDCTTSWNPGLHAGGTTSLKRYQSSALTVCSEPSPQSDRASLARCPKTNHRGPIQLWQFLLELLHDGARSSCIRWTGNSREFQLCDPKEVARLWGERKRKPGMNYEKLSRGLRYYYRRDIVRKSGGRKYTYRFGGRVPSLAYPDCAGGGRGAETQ
Particulars: protein: recombinant; tags: N-terminal GST; dsDNA, one strand shown. The essentials:
as §1

The target in the next assay is T5, ELF3 (Homo sapiens, UniProt P78545 1-371).
T5 sequence: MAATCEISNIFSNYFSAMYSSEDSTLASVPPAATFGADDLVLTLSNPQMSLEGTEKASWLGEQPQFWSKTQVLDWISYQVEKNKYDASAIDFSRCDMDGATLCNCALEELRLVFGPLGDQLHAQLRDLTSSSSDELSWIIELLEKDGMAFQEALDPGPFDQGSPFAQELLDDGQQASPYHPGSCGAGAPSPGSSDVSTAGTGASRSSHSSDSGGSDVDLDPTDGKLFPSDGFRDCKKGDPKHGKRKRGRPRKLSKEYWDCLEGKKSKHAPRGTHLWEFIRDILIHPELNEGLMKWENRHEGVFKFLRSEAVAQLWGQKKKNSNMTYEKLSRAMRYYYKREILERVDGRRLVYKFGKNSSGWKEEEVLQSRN
The following applies: protein: recombinant; tags: N-terminal GST; dsDNA, one strand shown. A digest of the protocol: as §1

In another assay the target is CRX (Homo sapiens, UniProt O43186 1-299). The following applies: protein: recombinant; tags: N-terminal GST; dsDNA, one strand shown. A digest of the protocol:
as §1

The target in the next assay is ETV1 (Homo sapiens, UniProt P50549 1-477). The following applies: protein: recombinant; tags: N-terminal GST; dsDNA, one strand shown. A digest of the protocol: as §1
Chain of ETV1 (P50549 whole entry): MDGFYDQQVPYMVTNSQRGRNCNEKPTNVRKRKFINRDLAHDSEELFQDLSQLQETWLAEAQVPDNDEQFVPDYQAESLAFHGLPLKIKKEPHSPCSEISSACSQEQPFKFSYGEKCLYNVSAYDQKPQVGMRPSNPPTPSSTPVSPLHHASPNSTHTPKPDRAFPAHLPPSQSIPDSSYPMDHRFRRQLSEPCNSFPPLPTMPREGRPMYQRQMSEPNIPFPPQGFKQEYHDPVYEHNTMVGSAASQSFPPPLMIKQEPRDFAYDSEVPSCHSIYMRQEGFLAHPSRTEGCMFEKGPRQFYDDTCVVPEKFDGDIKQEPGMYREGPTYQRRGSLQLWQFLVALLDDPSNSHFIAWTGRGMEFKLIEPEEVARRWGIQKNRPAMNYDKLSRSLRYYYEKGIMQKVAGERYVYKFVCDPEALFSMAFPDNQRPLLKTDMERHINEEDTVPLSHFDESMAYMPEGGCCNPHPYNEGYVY

Chain of HSF1 (Q00613 whole entry): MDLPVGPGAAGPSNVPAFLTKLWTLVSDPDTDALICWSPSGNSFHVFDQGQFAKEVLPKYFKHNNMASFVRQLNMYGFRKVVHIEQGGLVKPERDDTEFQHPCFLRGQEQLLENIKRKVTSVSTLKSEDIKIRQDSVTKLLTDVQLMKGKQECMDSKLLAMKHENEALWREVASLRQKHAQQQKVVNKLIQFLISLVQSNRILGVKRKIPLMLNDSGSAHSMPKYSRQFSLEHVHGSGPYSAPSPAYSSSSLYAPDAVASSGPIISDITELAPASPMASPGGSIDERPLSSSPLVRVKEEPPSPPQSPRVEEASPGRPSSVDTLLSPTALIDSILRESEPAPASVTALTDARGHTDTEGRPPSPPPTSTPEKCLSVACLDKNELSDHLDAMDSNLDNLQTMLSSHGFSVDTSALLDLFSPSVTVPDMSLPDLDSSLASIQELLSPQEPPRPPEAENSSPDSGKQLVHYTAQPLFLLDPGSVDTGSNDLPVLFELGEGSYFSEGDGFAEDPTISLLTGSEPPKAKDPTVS
Chain of ETV5 (P41161 whole entry): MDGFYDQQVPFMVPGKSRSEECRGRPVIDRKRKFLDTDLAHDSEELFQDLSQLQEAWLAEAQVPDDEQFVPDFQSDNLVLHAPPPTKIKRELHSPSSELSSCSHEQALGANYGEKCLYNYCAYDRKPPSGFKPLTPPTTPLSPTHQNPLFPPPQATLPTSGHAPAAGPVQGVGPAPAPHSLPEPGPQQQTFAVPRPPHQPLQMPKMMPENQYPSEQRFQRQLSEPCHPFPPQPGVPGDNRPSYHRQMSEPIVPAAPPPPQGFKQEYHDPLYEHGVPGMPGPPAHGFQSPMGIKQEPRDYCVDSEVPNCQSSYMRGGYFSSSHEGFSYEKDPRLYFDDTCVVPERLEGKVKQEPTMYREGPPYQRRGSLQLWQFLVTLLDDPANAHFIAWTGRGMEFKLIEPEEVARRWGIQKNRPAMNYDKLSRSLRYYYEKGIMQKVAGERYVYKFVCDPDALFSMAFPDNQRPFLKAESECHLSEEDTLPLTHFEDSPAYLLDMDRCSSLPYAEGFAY
Chain of ELF4 (Q99607 whole entry): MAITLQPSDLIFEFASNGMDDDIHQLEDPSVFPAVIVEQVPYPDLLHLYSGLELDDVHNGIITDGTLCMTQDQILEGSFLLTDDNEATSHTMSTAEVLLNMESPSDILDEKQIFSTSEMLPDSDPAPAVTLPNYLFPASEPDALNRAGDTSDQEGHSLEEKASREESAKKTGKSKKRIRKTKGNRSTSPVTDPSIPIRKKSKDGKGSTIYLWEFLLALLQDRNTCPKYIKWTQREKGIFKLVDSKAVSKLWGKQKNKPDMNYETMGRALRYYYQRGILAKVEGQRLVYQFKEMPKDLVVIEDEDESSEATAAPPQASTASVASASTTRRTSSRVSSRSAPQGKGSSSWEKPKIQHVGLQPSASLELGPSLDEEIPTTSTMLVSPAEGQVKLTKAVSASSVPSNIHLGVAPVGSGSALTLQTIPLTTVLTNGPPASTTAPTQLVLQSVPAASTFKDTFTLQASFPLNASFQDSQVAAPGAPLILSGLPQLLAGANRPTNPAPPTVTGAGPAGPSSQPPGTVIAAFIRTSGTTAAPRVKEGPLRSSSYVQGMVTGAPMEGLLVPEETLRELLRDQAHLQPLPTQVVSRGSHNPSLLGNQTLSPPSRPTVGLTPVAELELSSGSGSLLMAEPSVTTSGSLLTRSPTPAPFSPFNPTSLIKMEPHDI
Chain of CRX (O43186 whole entry): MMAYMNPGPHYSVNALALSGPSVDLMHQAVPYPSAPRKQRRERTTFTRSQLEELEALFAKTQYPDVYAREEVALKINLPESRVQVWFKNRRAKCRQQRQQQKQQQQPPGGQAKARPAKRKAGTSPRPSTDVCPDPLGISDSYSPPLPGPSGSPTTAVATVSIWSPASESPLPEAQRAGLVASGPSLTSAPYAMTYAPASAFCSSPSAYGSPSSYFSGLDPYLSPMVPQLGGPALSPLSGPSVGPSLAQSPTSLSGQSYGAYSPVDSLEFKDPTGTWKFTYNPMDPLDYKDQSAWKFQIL

Turning to TAGCAC, the binding signal in the assay with FEV is 1.22 fold enrichment (6-mer frequency, TF over GST control); in the assay with ETV5, 1.14 fold enrichment (6-mer frequency, TF over GST control); with HSF1, 1.24 fold enrichment (6-mer frequency, TF over GST control); with SPIC, 1.04 fold enrichment (6-mer frequency, TF over GST control); with ELF4, 1.18 fold enrichment (6-mer frequency, TF over GST control); in the assay with ELK4, 1.11 fold enrichment (6-mer frequency, TF over GST control). For the same sequence, the binding signal with ETV2 is 1.25 fold enrichment (6-mer frequency, TF over GST control); with ELF3 it was 1.15 fold enrichment (6-mer frequency, TF over GST control); with CRX, 1.22 fold enrichment (6-mer frequency, TF over GST control); in the assay with ETV1, 1.19 fold enrichment (6-mer frequency, TF over GST control).
Take CTATGG: the binding signal was 1.15 fold enrichment (6-mer frequency, TF over GST control) with FEV; 1.23 fold enrichment (6-mer frequency, TF over GST control) with ETV5; 1.17 fold enrichment (6-mer frequency, TF over GST control) with HSF1; 1.14 fold enrichment (6-mer frequency, TF over GST control) with SPIC; 1.15 fold enrichment (6-mer frequency, TF over GST control) with ELF4; 1.24 fold enrichment (6-mer frequency, TF over GST control) in the assay with ELK4. In addition, the binding signal with ETV2 is 1.28 fold enrichment (6-mer frequency, TF over GST control); with ELF3, 1.25 fold enrichment (6-mer frequency, TF over GST control); with CRX, 1.11 fold enrichment (6-mer frequency, TF over GST control); with ETV1, 1.18 fold enrichment (6-mer frequency, TF over GST control).
In the case of GCCTTC, the binding signal is 1.57 fold enrichment (6-mer frequency, TF over GST control) with FEV; 1.56 fold enrichment (6-mer frequency, TF over GST control) in the assay with ETV5; 1.49 fold enrichment (6-mer frequency, TF over GST control) with HSF1; 1.71 fold enrichment (6-mer frequency, TF over GST control) with SPIC; 1.6 fold enrichment (6-mer frequency, TF over GST control) in the assay with ELF4; 1.64 fold enrichment (6-mer frequency, TF over GST control) with ELK4. Further, the binding signal is 1.63 fold enrichment (6-mer frequency, TF over GST control) with ETV2; 1.41 fold enrichment (6-mer frequency, TF over GST control) with ELF3; 1.2 fold enrichment (6-mer frequency, TF over GST control) with CRX; 1.66 fold enrichment (6-mer frequency, TF over GST control) with ETV1.
On to ATGACT, for which the binding signal was 1.4 fold enrichment (6-mer frequency, TF over GST control) with FEV; 1.43 fold enrichment (6-mer frequency, TF over GST control) in the assay with ETV5; 1.21 fold enrichment (6-mer frequency, TF over GST control) with HSF1; 1.47 fold enrichment (6-mer frequency, TF over GST control) with SPIC; 1.41 fold enrichment (6-mer frequency, TF over GST control) in the assay with ELF4; 1.39 fold enrichment (6-mer frequency, TF over GST control) in the assay with ELK4. Besides, the binding signal with ETV2 was 1.41 fold enrichment (6-mer frequency, TF over GST control); in the assay with ELF3, 1.46 fold enrichment (6-mer frequency, TF over GST control); with CRX, 1.25 fold enrichment (6-mer frequency, TF over GST control); with ETV1, 1.36 fold enrichment (6-mer frequency, TF over GST control).
ATGCCT: the binding signal was 1.35 fold enrichment (6-mer frequency, TF over GST control) in the assay with FEV; 1.41 fold enrichment (6-mer frequency, TF over GST control) with ETV5; 1.13 fold enrichment (6-mer frequency, TF over GST control) in the assay with HSF1; 1.55 fold enrichment (6-mer frequency, TF over GST control) with SPIC; 1.29 fold enrichment (6-mer frequency, TF over GST control) with ELF4; 1.49 fold enrichment (6-mer frequency, TF over GST control) with ELK4. The binding signal in the assay with ETV2 is 1.2 fold enrichment (6-mer frequency, TF over GST control); in the assay with ELF3 it was 1.4 fold enrichment (6-mer frequency, TF over GST control); with CRX it was 1.28 fold enrichment (6-mer frequency, TF over GST control); in the assay with ETV1 it was 1.33 fold enrichment (6-mer frequency, TF over GST control).
Consider AAGCAT, for which the binding signal in the assay with FEV is 1.07 fold enrichment (6-mer frequency, TF over GST control); in the assay with ETV5 it was 1.06 fold enrichment (6-mer frequency, TF over GST control); in the assay with HSF1, 1.15 fold enrichment (6-mer frequency, TF over GST control); with SPIC, 1.06 fold enrichment (6-mer frequency, TF over GST control); in the assay with ELF4 it was 1.13 fold enrichment (6-mer frequency, TF over GST control); in the assay with ELK4, 1.19 fold enrichment (6-mer frequency, TF over GST control). Moreover, the binding signal in the assay with ETV2 is 1.06 fold enrichment (6-mer frequency, TF over GST control); with ELF3 it was 1.17 fold enrichment (6-mer frequency, TF over GST control); with CRX it was 1.14 fold enrichment (6-mer frequency, TF over GST control); with ETV1 it was 1.04 fold enrichment (6-mer frequency, TF over GST control).
For TATTCA, the binding signal with FEV was 1.28 fold enrichment (6-mer frequency, TF over GST control); in the assay with ETV5, 1.33 fold enrichment (6-mer frequency, TF over GST control); with HSF1 it was 1.32 fold enrichment (6-mer frequency, TF over GST control); with SPIC it was 1.47 fold enrichment (6-mer frequency, TF over GST control); with ELF4, 1.29 fold enrichment (6-mer frequency, TF over GST control); with ELK4 it was 1.33 fold enrichment (6-mer frequency, TF over GST control). In addition, the binding signal in the assay with ETV2 was 1.35 fold enrichment (6-mer frequency, TF over GST control); with ELF3, 1.31 fold enrichment (6-mer frequency, TF over GST control); with CRX, 1.42 fold enrichment (6-mer frequency, TF over GST control); in the assay with ETV1 it was 1.28 fold enrichment (6-mer frequency, TF over GST control).
